A selection: hits, their analogues and other compounds. The true share with any hit is near 9%.
HPGD block – inhibitors of human 15-hydroxyprostaglandin dehydrogenase (HPGD); purified HPGD, NADH fluorescence kinetic, PGE2 substrate; Potency, µM, for inactives: at the top dose activity change, negative = inhibition, most hits filed as inhibitors; 150,000 compounds, 4.3% hits; note: potency is the fitted concentration of half-maximal effect
Target sequence (P15428 whole entry, looked up): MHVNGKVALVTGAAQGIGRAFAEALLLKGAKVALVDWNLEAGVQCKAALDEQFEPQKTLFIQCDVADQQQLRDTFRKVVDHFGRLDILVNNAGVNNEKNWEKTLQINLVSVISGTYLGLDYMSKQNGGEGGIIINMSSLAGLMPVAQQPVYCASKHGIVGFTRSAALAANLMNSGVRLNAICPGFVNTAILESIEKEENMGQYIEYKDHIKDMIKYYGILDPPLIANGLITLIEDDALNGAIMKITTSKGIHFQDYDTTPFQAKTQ
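20 nM HPGD preincubated 15 min at room temperature with compound in 50 mM Tris-HCl pH 8, 0.01% Tween 20. Started with 1 mM NAD+ and 30 uM prostaglandin E2; NADH fluorescence (360/450 nm) read 5 times over 30-s intervals, last minus first.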
ALDH1A1 block – inhibitors of human aldehyde dehydrogenase 1A1; 220,000 compounds, 7.3% hits; P00352; AID 1030; Potency, µM (series often up to 75.3 µM), inactives show at the highest dose activity, negative = inhibition, usual class: inhibitors; Purified ALDH1A1, NADH fluorescence, propionaldehyde substrate;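 note: potency is the fitted concentration of half-maximal effect; plate controls were no enzyme wells and a reference inhibitor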
IMPase inh – IMPase inhibition in cells. P97697. CHO-M1 cells, IP1 accumulation, HTRF TR-FRET ratio. inhibition (IP1 accumulation), % at 46.1 µM. 120,000 tested, under 10 active. AID 901; active = well fitted curve in the direction sought with a large enough effect in the signal ratio, not every such curve was filed as active; inconclusive = small, poorly fitted or top-dose-only effect, or a change in a side signal; inactive = no such curve, though single readings can be large or run the other way; the % refers to the signal ratio;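 note: cells stimulated with carbachol in lithium chloride buffer; plate controls were DMSO basal wells for no effect and reference inhibitor wells for full effect; higher means more IMPase inhibition seen as more IP1 and lower FRET ratio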
Target sequence (P97697 whole entry, looked up): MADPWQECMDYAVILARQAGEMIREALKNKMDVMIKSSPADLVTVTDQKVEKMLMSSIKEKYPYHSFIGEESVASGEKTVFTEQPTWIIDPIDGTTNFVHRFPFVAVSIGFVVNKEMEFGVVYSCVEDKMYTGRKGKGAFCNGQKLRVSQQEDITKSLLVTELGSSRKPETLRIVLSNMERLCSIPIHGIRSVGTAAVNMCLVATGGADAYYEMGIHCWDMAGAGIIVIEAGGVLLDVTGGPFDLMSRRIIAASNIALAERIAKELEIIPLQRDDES
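CHO-M1 cells (CHO stably expressing M1 receptor), compound up to 46 uM final, stimulated with carbachol (50 uM as added) in buffer with 50mM LiCl, pH 7.4, 30 min at 37C. Cytosolic IP1 read by TR-FRET; AC50 from Hill fits.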
Active calls of the source: *; ? = inconclusive; · = no result given; [ ] = remark or other dose. Unless noted, calls come from the whole dose curve; as a rule, active = well fitted inhibition curve with a large enough effect (not every such curve was filed as active); inconclusive = small, poorly fitted or top-dose-only effect, or another doubt; inactive = no such curve, though single readings can be large or run the other way. Unless noted, % is set by controls: 0 for no effect and ±100 for the full control effect.

SMILES	HPGD block	ALDH1A1 block	IMPase inh
O=C(CCn1ccnc1)Nc1ccc2ccccc2c1	·	-3%	·
O=C(c1cc(Cl)ccc1[N+](=O)[O-])N1CCc2ccccc2C1	-8%	-1%	·
O=C(CCCCn1c(=O)[nH]c2ccsc2c1=O)NCC1CCCO1 (stereo unspecified)	25µM*	-1%	-2
CC(C)(C)c1ccc(C(CC(=O)O)NC(=O)c2ccccc2F)cc1 (stereo unspecified)	·	11%	·
Nc1nc(SCc2ccccc2[N+](=O)[O-])c2[nH]cnc2n1	-2%	7%[13.5 µM]	·
COc1ccc(-n2c(CNC(=O)COc3ccc(Cl)cc3Cl)n[nH]c2=S)cc1	·	-11%	·
CC(=O)c1ccc(NC(=O)CCNS(=O)(=O)c2cccc3nonc23)cc1	-10%	?	-11
CCNC(=S)Nc1ccc(Cl)cc1	0%	2%	·
CC(=O)N1CCC2(CCN(Cc3ccccc3)CC2)CC1	0%	3%	·
O=C(COc1ccc(Cl)cc1)NCc1nnc(SCC(=O)N2CCCC2)o1	·	-4%	·
O=c1oc2ccccc2cc1N1CCOCC1	-10%	-14%	·
COC(=O)c1ccc(-n2nnnc2SCc2ccccc2OC)cc1	-24%	14µM*	8
Cc1ccc(CNC(=O)CCCCn2c(=O)c3ccccc3n(Cc3ccc(C)cc3)c2=O)cc1	·	·	4
O=C1CN(CC(=O)Nc2cccc(Cl)c2Cl)c2ccccc2N1	·	4µM*	·
CSc1ccc(S(=O)(=O)NCCOc2ccccc2C)cc1	-20%	13µM*	11
CC[C@]1(O)C[C@H]2CN(CCc3c([nH]c4ccccc34)[C@](C(=O)OC)(c3cc4c(cc3OC)N(C)[C@@H]3[C@](O)(C(=O)OC)[C@H](OC(C)=O)[C@]5(CC)C=CCN6CC[C@]43[C@@H]65)C2)C1	·	·	-1
CCOc1ccc(N2CSC3=C(C#N)C(c4ccco4)CC(=O)N3C2)cc1 (stereo unspecified)	10µM*	4.5µM*	1
Cc1cc(C)cc(OCC(=O)N(Cc2ccc(Cl)cc2)C2CCS(=O)(=O)C2)c1 (stereo unspecified)	·	·	-7
CCOC(=O)C1=C(C)NC2=C(C(=O)CCC2)C1c1cn(Cc2ccc(Cl)cc2Cl)nc1-c1ccccc1 (stereo unspecified)	?	?	-2
S=C1NC=NC2N=CNC12 (stereo unspecified)	?	2.2µM*	·
O=C(Nc1ccc(-n2cccc2)cc1)C1CC1	·	2%	·
CC(=O)N1CCC2(CC1)CCN(C(=O)Nc1cccc(F)c1)CC2	-9%	13µM*	·
Cc1cc(C(=O)Nn2c(C3CCCCC3)nc3ccccc3c2=O)ccc1[N+](=O)[O-]	-5%	22µM*	·
Cc1ccc(Nc2ncccc2C(N)=O)cc1[N+](=O)[O-]	-20%	?	·
CCC(=O)Oc1ccc2c(c1)CCC1C2CC[C@]2(C)C(OC(=O)CC)CCC12 (stereo partly specified)	-7%	3%	·
SMILES	HPGD block	ALDH1A1 block	IMPase inh
COc1cc(C(=O)Nc2c(C)cc(C)cc2C)c(Br)c(OC)c1OC	·	5%	·
Cc1ccc2oc3c(c(=O)c2c1)C(c1cccc(Cl)c1)N(CCCN1CCOCC1)C3=O (stereo unspecified)	0%	13µM*	0
Cc1cc(C(=O)c2ccc(C(C)(C)C)cc2)c(NC(=O)CCl)s1	4%	11µM*	-6
CC[C@H]1CC[C@H]2[C@@H]3CC=C4C[C@H](OC(C)=O)[C@@H](N)C[C@@]4(C)[C@H]3CC[C@@]12C	-6%	6%[13.5 µM]	·
Cc1ccc(NC(=O)c2cc3c(s2)CCC3)cc1S(=O)(=O)N1CCOCC1	-9%	1.1µM*	0
Cc1cc2nc([C@H](C)C(=O)c3ccc(Cl)cc3)c(=O)[nH]c2cc1C	-11%	3%[13.5 µM]	·
CCOc1ccc(C(CC(=O)O)n2cnnn2)cc1 (stereo unspecified)	·	5%	·
CC(NCC(c1ccco1)N1CCCCC1)C(=O)NC1CCCC1 (stereo unspecified)	·	10%	·
CCCN(CCC)S(=O)(=O)c1cccc(C(=O)Nc2ccc3c(c2)OCO3)c1	-16%	3.2µM*	16
CCCNC(=O)CN(CCc1ccccc1)S(C)(=O)=O	0%	6%	-2
CC12CCC(C/C1=N\N=C1\NC(=O)/C(=C\c3ccc(Cl)cc3)S1)C2(C)C (stereo unspecified)	-16%	16%	-4
Cc1cccc(NC(=S)N2CCCN(c3ncccc3[N+](=O)[O-])CC2)c1	·	14µM*	·
O=C(CCc1c[nH]c2ccccc12)NC1CC1	16µM*	5%	-3
O=C(N/N=C/C=C/c1ccc([N+](=O)[O-])cc1)c1cccs1	16µM*	-12%	2
COc1ccccc1-c1n[nH]c(=S)n1N	·	5%	·
COc1ccc(Nc2nnc(SCc3cc(=O)n4ccsc4n3)s2)cc1	32µM*	14µM*	3
CCOc1ccc(NC(=O)CN(C)CC(=O)Nc2ccc(Br)cc2F)cc1OCC	·	-4%	·
CCOC(=O)C1CCCN(S(=O)(=O)c2cc(OCC(=O)NC3CCCCC3)c(C)cc2Cl)C1 (stereo unspecified)	-5%	7.1µM*	11
Fc1ccc(C2NC(=S)NC3=C2N2CCC3CC2)cc1 (stereo unspecified)	-5%	14µM*	2
Cc1ccc(-n2nc3c(=O)n(CC(=O)c4ccc(F)cc4)nc(C)c3c2C)cc1	-8%	-2%	·
COC(=O)CCNS(=O)(=O)c1ccc2ccccc2c1	0%	?	·
CCOc1cccc(-c2nc3ccccc3c(=O)o2)c1	·	·	-7
c1cncc(-c2nc3c(ccc4ccccc43)[nH]2)c1	?	?	-4
COc1ccc(-c2nc3c(c4c2CC(C)OC4)CN(CCC(C)C)CC3)cc1 (stereo unspecified)	·	-10%[13.5 µM]	·
Cc1cc(N)c2cc(OCCOc3ccc4nc(C)cc(N)c4c3)ccc2n1	-15%	?	·
SMILES	HPGD block	ALDH1A1 block	IMPase inh
N#Cc1c(-c2ccco2)c2c([nH]c1=S)CCCC2	16µM*	20µM*	-15
Cc1ccc(S(=O)(=O)N2CCN(C(=O)c3cccs3)CC2)c(C)c1	·	2%	·
CC(=O)c1ccc(NC(=S)NCc2ccco2)cc1	·	-5%	·
Cc1ccc(C(=O)c2cc([N+](=O)[O-])ccc2N2CCOCC2)cc1C	-16%	32µM*	·
Cc1ccc(CNC(=O)CN2CCN(Cc3ccc(F)cc3)C2=O)cc1	·	·	-2
CC(=O)Nc1ccc(S(=O)(=O)NCC(=O)OCc2ccccc2)cc1	-5%	-6%	·
CCN(CC)C(=O)CSc1nc2c(sc(=S)n2-c2ccccc2)c(=O)n1Cc1ccco1	32µM*	10µM*	12
Cc1ccccc1OCC(=O)NNC(=O)c1ccc(-c2ccccc2)cc1	-14%	6%	-4
CN(C)C(=O)c1cc2cc([N+](=O)[O-])ccc2s1	-15%	-4%	-3
CCn1c2ccc(/C(C)=N\O)cc2c2cc(/C(C)=N\O)ccc21	2.8µM*	-2%	?
O=C(CCCNS(=O)(=O)c1cccc2nsnc12)NCc1ccccc1	·	5µM*	6
COC1=C(OC)C(=O)C(C/C=C(\C)CC/C=C(\C)CC/C=C(\C)CC/C=C(\C)CC/C=C(\C)CC/C=C(\C)CC/C=C(\C)CC/C=C(\C)CC/C=C(\C)CCC=C(C)C)=C(C)C1=O	0%	4%	·
CCNC(=O)Cn1cc(C#N)c2ccccc21	-3%	-3%	7
CC(=O)N1CCCc2cc(S(=O)(=O)Nc3ccc(C)cc3C)ccc21	-7%	?	·
c1ccc(Nc2ncncc2-c2ccc3c(c2)OCO3)cc1	·	0%	·
CNC(=O)c1cc(Cl)c(OC)c(OC)c1	?	22µM*	-12
COc1ccc(C(=S)N2CCN(c3cccc(Cl)c3)CC2)c(OC)c1	·	20µM*	·
CCCCC(=O)Nc1ccc(Br)cc1C(=O)O	-19%	6%	2
O=C(C(=S)N1CCOCC1)c1c[nH]c2ccccc12	·	3.2µM*	·

Source: PubChem
